Activity calls are given as the source filed them.
Legend:
[1] = E. coli DRC41 culture turbidity changes, primary screen, E. coli filamentation inducer project, strain DRC41, OD650, 48 h (AID 1152);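 also: E. coli MC1000 strain DRC41 lacking acrAB efflux pump and sulA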; settings: E. coli DRC41 (acrAB sulA), higher = more signal, called active from +8 up or from −8 down
[2] = small-molecule binders of probe aLefty1, primary screen, biochemical, small-molecule microarray, 635/667 nm fluorescence (AID 1153); settings: higher = more signal;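 also: score merges spot fluorescence with signal-to-noise ratio from the scanned slide images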
[3] = PSAC antagonists in infected red cells, primary screen, cell-based, P. falciparum Indochina, OD700, 1 h (AID 1154); settings: P. falciparum Indochina infected RBC osmotic lysis, higher = more signal, called active from +8 up or from −8 down
[4] = PSAC antagonists in infected red cells, primary screen, cell-based, P. falciparum Indochina, OD700, 2 h (AID 1155);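 also: lysis reports solute entry through the parasite surface anion channel PSAC; channel blockers reduce lysis of infected cells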; settings: P. falciparum Indochina infected erythrocytes, osmotic lysis OD700; higher = more signal, called active from +8 up or from −8 down
[5] = osmotic lysis modulators in infected erythrocytes, primary screen, PSAC antagonist project, cell-based, P. falciparum Indochina, OD700, 3 h (AID 1156); settings: higher = more signal, called active from +8 up or from −8 down
[6] = PSAC antagonists in infected red cells, primary screen, cell-based, P. falciparum Indochina, OD700, 18 h (AID 1157); settings: P. falciparum Indochina infected erythrocytes, osmotic lysis OD700, 18 h; higher = more signal, called active from +8 up or from −8 down
[7] = modulators of S6 phosphorylation in cells, primary screen, cell-based, A549, cytoblot, luminescence, serum-stimulated (AID 1158); settings: A549 phospho-S6 cytoblot, 5 h, higher = more signal;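 also: serum-stimulated A549 lung adenocarcinoma cells; signal is phosphorylated S6 detected by cytoblot immunostaining with HRP secondary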
[8] = target: NADPH oxidase 2 (Homo sapiens) (UniProt P04839); test: NOX2-dependent H2O2 signal modulators, primary screen, NOX inhibitor project, cell-based, HEK293-NOX2, PMA-stimulated, Amplex Red fluorescence (AID 1159); settings: 45 min, higher = more signal, called active from +8 up or from −8 down; also: test concentration not given here
[9] = target: NADPH oxidase 4 (Homo sapiens) (UniProt Q9NPH5); test: NOX4-dependent H2O2 signal modulators, primary screen, NOX inhibitor project, cell-based, HEK293-NOX4, tetracycline-induced, Amplex Red fluorescence (AID 1160); settings: 45 min, higher = more signal, called active from +8 up or from −8 down
[10] = target: NADPH oxidase 5 (Homo sapiens) (UniProt Q96PH1); test: NOX5-dependent H2O2 signal modulators, primary screen, NOX inhibitor project, cell-based, HEK293-NOX5, Amplex Red fluorescence (AID 1161); settings: HEK293-NOX5, ionomycin, 45 min, higher = more signal
[11] = A549 cell viability effects, profiling panel, calcein-AM fluorescence, 48 h, basal (AID 1162); settings: higher = more signal; also: test concentration not given here
[12] = adipocyte viability effects, profiling panel, cell-based, 3T3-L1 adipocytes, calcein-AM fluorescence, 48 h, basal (AID 1163); settings: 3T3-L1 adipocytes viability, higher = more signal; also: test concentration not given here
[13] = HepG2 cell viability effects, profiling panel, calcein-AM fluorescence, 48 h, basal (AID 1164); settings: higher = more signal; also: test concentration not given here
[14] = MM1S cell viability effects, profiling panel, calcein-AM fluorescence, 48 h, basal (AID 1165); settings: higher = more signal;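 also: viability of MM1S multiple myeloma cells under basal unstimulated conditions; test concentration not given here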
[15] = basal RPMI8226 viability, no added stimulus, profiling panel, cell-based, calcein-AM fluorescence, 48 h, PK04 Diversity Set (AID 1166); settings: RPMI8226 myeloma viability, higher = more signal;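 also: cells grown under basal conditions without added stimulus; test concentration not given here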
[16] = basal HepG2 mitochondrial membrane potential changes, profiling panel, cell-based, JC-1 fluorescence, 24 h, 100 nL compound (AID 1167); settings: higher = more signal; also: test concentration not given here
[17] = basal 3T3-L1 adipocyte mitochondrial potential changes, profiling panel, cell-based, JC-1 fluorescence, 3T3-L1 adipocytes, 24 h, 100 nL compound (AID 1168); settings: JC-1 mitochondrial fluorescence, higher = more signal, called active from +8 up or from −8 down; also: test concentration not given here
[18] = basal RPMI8226 mitochondrial membrane potential changes, profiling panel, cell-based, JC-1 fluorescence, 24 h, 100 nL compound (AID 1169); settings: RPMI8226 myeloma, JC-1 mitochondrial potential fluorescence, higher = more signal; also: test concentration not given here
[19] = basal MM1S mitochondrial membrane potential changes, profiling panel, cell-based, JC-1 fluorescence, 24 h, 100 nL compound (AID 1170); settings: higher = more signal; also: test concentration not given here
[20] = A549 lung cancer cell viability effects, profiling panel, resazurin fluorescence, 24 h, PK04 Diversity Set (AID 1171); settings: higher = more signal, called active from +8 up or from −8 down; also: test concentration not given here

NADPH oxidase 4 (Homo sapiens), sequence (Q9NPH5 whole entry, looked up): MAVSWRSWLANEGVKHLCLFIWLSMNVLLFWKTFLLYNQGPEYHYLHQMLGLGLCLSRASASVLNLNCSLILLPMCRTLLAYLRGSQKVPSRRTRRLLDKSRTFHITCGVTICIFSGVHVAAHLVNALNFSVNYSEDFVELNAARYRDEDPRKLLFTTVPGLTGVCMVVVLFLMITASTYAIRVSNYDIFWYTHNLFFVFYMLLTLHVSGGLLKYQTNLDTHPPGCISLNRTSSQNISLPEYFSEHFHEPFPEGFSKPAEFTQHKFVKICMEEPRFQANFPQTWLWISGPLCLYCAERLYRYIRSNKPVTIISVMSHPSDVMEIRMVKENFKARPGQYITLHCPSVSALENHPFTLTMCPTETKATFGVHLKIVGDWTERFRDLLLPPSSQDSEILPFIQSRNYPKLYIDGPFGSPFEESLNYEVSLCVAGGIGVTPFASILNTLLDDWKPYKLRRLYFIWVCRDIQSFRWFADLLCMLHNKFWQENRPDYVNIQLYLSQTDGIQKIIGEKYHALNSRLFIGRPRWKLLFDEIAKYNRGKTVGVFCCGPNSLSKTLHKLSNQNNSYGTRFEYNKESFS
NADPH oxidase 2 (Homo sapiens), sequence (P04839 whole entry, looked up): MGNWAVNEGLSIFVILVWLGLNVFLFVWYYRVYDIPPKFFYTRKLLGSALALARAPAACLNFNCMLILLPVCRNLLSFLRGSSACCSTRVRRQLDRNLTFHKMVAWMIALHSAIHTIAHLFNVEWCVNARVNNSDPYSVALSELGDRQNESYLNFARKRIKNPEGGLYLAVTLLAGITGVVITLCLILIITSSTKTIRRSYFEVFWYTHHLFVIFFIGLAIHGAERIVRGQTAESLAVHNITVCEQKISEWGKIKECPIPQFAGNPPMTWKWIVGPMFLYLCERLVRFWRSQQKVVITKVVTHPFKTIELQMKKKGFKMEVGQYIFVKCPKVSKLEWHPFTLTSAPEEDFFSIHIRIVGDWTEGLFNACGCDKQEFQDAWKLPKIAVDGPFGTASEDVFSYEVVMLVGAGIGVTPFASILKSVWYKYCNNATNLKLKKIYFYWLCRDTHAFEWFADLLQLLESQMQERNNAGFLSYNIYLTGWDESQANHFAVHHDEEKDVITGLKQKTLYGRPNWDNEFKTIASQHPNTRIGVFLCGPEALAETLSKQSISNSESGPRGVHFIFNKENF
NADPH oxidase 5 (Homo sapiens), sequence (Q96PH1 whole entry, looked up): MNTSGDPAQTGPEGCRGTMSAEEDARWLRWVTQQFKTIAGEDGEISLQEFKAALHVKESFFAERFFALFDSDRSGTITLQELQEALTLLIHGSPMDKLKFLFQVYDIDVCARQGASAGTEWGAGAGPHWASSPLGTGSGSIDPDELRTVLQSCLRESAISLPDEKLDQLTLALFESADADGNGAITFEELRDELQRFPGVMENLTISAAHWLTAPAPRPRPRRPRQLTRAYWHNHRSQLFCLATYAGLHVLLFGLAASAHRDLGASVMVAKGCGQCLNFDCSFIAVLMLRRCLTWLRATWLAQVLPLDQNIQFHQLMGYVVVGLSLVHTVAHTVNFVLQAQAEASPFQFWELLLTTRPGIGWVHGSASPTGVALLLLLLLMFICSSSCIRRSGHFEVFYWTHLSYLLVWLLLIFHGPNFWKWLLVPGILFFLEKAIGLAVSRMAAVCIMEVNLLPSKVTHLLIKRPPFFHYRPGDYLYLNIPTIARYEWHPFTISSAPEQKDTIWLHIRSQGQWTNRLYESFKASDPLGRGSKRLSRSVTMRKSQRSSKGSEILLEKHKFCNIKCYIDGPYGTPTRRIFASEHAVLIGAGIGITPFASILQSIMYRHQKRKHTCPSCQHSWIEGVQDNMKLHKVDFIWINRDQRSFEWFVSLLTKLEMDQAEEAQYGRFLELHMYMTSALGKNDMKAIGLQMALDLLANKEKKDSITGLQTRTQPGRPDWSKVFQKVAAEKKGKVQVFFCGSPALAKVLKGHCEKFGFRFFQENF

SMILES	z-score [1]	composite z-score [2]	z-score [3]	z-score [4]	z-score [5]	z-score [6]	z-score [7]	z-score [8]	z-score [9]	z-score [10]	z-score [11]	z-score [12]	z-score [13]	z-score [14]	z-score [15]	z-score [16]	z-score [17]	z-score [18]	z-score [19]	z-score [20]
C[C@H]1C2[C@H](Cc3ccccc3)NC(=O)[C@]23C(=O)NCC(=O)N2CCC[C@H]2C(=O)NC/C=C\C/C=C/C3[C@@H]2O[C@]12C (stereo not given in full)	0.822 (inactive)	-0.193	-0.0865 (inactive)	-0.387 (inactive)	-0.62 (inactive)	-0.113 (inactive)	0.255	0.212 (inactive)	1.07 (inactive)	0.649	0.379	0.491	0.409	0.163	-0.547	-0.324	0.0628 (inactive)	-1.03	0.227	0.87 (inactive)
COCCOC(=O)N1C(=O)[C@@]2(c3cc(C#CC4(O)CCCCCC4)ccc31)[C@H](c1ccc(OCCO)cc1)N1[C@H](c3ccccc3)[C@H](c3ccccc3)OC(=O)[C@H]1[C@@H]2C(N)=O	-0.137 (inactive)	0.223	4.19 (inactive)	1.89 (inactive)	0.295 (inactive)	0.999 (inactive)	-0.485	1.82 (inactive)	0.847 (inactive)	-0.305	-0.29	0.902	-1.52	-3.04	-3.86	-2.03	-0.408 (inactive)	-0.814	-1.21	-0.933 (inactive)
COCCOC(=O)N1C(=O)[C@@]2(c3cc(C#CC4=CCCCC4)ccc31)[C@H](C(=O)N1CCN(c3ncccn3)CC1)[C@H]1C(=O)O[C@H](c3ccccc3)[C@H](c3ccccc3)N1[C@@H]2c1ccccc1OCCO	2.23 (inactive)	0.297	1.65 (inactive)	0.256 (inactive)	-0.634 (inactive)	-0.227 (inactive)	2.05	-0.241 (inactive)	-2.24 (inactive)	-3.12	-0.793	1.36	-0.435	-1.24	-1.88	-0.0311	10.6 (active)	-0.645	-1.47	0.738 (inactive)
COC(=O)Cn1c(C(=O)N(C)C)cc2c1C[C@H]1CN(C(=O)c3ccccc3)[C@@](Cc3ccc(OC)cc3)(C(=O)OC)[C@@H]21	-1.35 (inactive)	0.546	2.81 (inactive)	0.765 (inactive)	1.04 (inactive)	0.765 (inactive)	-0.62	0.494 (inactive)	-0.539 (inactive)	0.813	-0.199	-0.714	0.496	0.611	-0.734	3.44	-0.881 (inactive)	-0.329	-1.36	-0.31 (inactive)
COCCCN1C(=O)[C@@]2(Cc3ccccc31)c1ccccc1C(=O)N(Cc1ccccc1OC)[C@H]2c1ccc(CO)cc1	0.168 (inactive)	0.193	0.883 (inactive)	0.216 (inactive)	0.0049 (inactive)	-0.185 (inactive)	0.592	0.0278 (inactive)	0.545 (inactive)	1.41	-0.609	1.12	-0.95	-0.492	-0.452	-0.499	-0.722 (inactive)	0.695	-0.0862	-0.458 (inactive)
CCCCC(=C=CC[C@@H](O)c1cccc(OCCO)c1)C[C@@H](O)COCc1ccccc1	1.76 (inactive)	-0.101	16.3 (active)	1.3 (inactive)	0.605 (inactive)	-1.07 (inactive)	2.58	-1.61 (inactive)	-1.01 (inactive)	-2.47	1.1	1.79	1.3	-1.21	0.286	-0.0343	0.436 (inactive)	-0.785	-0.91	-0.0721 (inactive)
CCCC[C@@H]1C[C@H]1[C@@H](NC(=O)c1ccc(C(F)(F)F)cc1)c1ccc(C(=O)OC)cc1	-0.499 (inactive)	0.375	8.27 (active)	0.851 (inactive)	0.512 (inactive)	0.422 (inactive)	-0.0327	-0.628 (inactive)	0.497 (inactive)	1.03	-0.844	-0.55	-1.33	-1.97	-1.73	-0.84	0.282 (inactive)	-0.167	-1.72	0.312 (inactive)
COC(=O)[C@@]1(Cc2ccc(OC)cc2)[C@@H]2[C@@H](CC(=O)[C@H]2CC(=O)C(=O)N2CCCC2)CN1C(=O)c1ccccc1	-1.17 (inactive)	2.14	4.55 (inactive)	0.989 (inactive)	1.07 (inactive)	0.986 (inactive)	0.0676	-0.204 (inactive)	0.65 (inactive)	0.26	-0.515	0.745	0.681	-2.61	-2.94	0.74	-1.62 (inactive)	-1.01	-0.787	-0.189 (inactive)
CC(C)C(=C=CC[C@@H](O)c1ccccc1OCCO)C[C@@H](O)c1cc(Cl)cc(Cl)c1O	-0.701 (inactive)	0.0004	22.2 (active)	5.74 (inactive)	-0.0473 (inactive)	1.56 (inactive)	-0.844	-1.79 (inactive)	-1.46 (inactive)	-1.8	-0.551	0.493	-1.07	-3.43	-3.96	-2.61	-0.00407 (inactive)	-0.847	-1.31	0.0062 (inactive)
C=CCNC(=O)[C@@H]1[C@H]2C(=O)O[C@H](c3ccccc3)[C@H](c3ccccc3)N2[C@H](c2ccc(O)cc2)[C@@]12C(=O)Nc1ccc(C#CC3(O)CCCCCC3)cc12	-0.418 (inactive)	-0.196	2.35 (inactive)	0.275 (inactive)	0.0479 (inactive)	0.778 (inactive)	-0.339	0.948 (inactive)	0.534 (inactive)	1.19	-1.04	0.889	-0.522	-1.67	-3.93	-2.28	-0.41 (inactive)	-0.748	-0.188	0.0696 (inactive)
C=C(COC)/C(=C/C[C@H](OC(=O)c1ccncc1)c1cccc(OCCO)c1)c1cnc2ccccc2c1	-0.223 (inactive)	0.317	9.54 (active)	0.936 (inactive)	0.426 (inactive)	0.431 (inactive)	0.231	-0.0605 (inactive)	0.24 (inactive)	-0.3	-0.0119	0.222	0.596	-2.77	-0.0229	0.327	-0.0487 (inactive)	0.568	-0.704	0.251 (inactive)
COCCOC(=O)N1C(=O)[C@@]2(c3cc(C#CC4(O)CCCCCC4)ccc31)[C@H](c1ccc(OCCO)cc1)N1[C@H](c3ccccc3)[C@H](c3ccccc3)OC(=O)[C@H]1[C@@H]2C(=O)N1CCCCCCC1	0.148 (inactive)	2.52	2.18 (inactive)	2.02 (inactive)	0.736 (inactive)	1.02 (inactive)	0.49	0.707 (inactive)	-1.45 (inactive)	0.0377	-0.359	2.14	0.292	-0.834	-1.78	-1.1	-2.25 (inactive)	-0.468	-1.08	-0.557 (inactive)
COC(=O)C(CC#Cc1ccc2c(c1)[C@]1(C(=O)N2)[C@H](c2ccc(O)cc2)N2[C@H](c3ccccc3)[C@H](c3ccccc3)OC(=O)[C@H]2[C@@H]1C(=O)N1CCc2cc(OC)c(OC)cc2C1)C(=O)OC	-0.958 (inactive)	0.156	1.4 (inactive)	0.923 (inactive)	0.848 (inactive)	0.591 (inactive)	-0.747	2.05 (inactive)	0.706 (inactive)	0.218	-0.581	-0.959	-0.184	-1.71	-4.43	-2.15	0.124 (inactive)	-1.22	-1.03	-0.0149 (inactive)
Cc1ccc(S[C@]2(C(=O)NCCN3CCOCC3)CC(=O)N(C3CCCCC3)[C@@H]2c2ccc(CO)cc2I)cc1	0.465 (inactive)	-0.174	6.63 (inactive)	0.86 (inactive)	1.68 (inactive)	0.622 (inactive)	-0.439	0.832 (inactive)	0.11 (inactive)	2.6	0.312	0.0138	0.293	-2.42	-2.46	2.54	0.11 (inactive)	-0.457	-1.53	2.04 (inactive)
Cc1c(-c2ccc(-c3ccc(Cl)c(Cl)c3)o2)nc(-c2ccccc2)c2c1CO[Si]2(C(C)C)C(C)C	-1.3 (inactive)	-0.101	0.311 (inactive)	-0.267 (inactive)	-0.803 (inactive)	-0.944 (inactive)	-0.298	-0.545 (inactive)	0.0324 (inactive)	-0.237	-0.719	-0.527	0.0118	-3.01	-3.96	-1.38	-0.313 (inactive)	-0.933	-1.66	0.525 (inactive)
O=C1OCCC/C=C\[C@H]2OC34C=CCN(Cc5ccccc5)C(=O)[C@H]3N(CCCCCO)C(=O)[C@@H]4C12 (stereo not given in full)	0.435 (inactive)	-0.094	-0.457 (inactive)	-0.172 (inactive)	-0.123 (inactive)	-0.354 (inactive)	-0.412	1.17 (inactive)	0.487 (inactive)	1.76	0.379	0.65	0.414	1.03	-0.42	-0.0205	-0.0419 (inactive)	0.803	-0.322	1.37 (inactive)
COc1cc2c(cc1O)C(c1ccc(CN3CCCC3)cc1)N(Cc1cccc(OC(F)(F)F)c1)CC2 (stereo not given)	-4.5 (inactive)	-0.131	12.3 (active)	2.62 (inactive)	-0.608 (inactive)	1.14 (inactive)	-0.223	-8.71 (active)	-4.77 (inactive)	-6.04	-4.78	0.0154	-5.64	-3.22	-4.48	-3.43	1.04 (inactive)	-0.955	-2.64	-4.45 (inactive)
CCOC(=O)C[C@H]1[C@H](OC(=O)c2ccc(C(=O)c3ccccc3)cc2)[C@@H](NC(=O)c2ccc3ccccc3c2)c2cc(OCCCO)ccc2N1C(=O)c1ccc2ccccc2n1	1.86 (inactive)	0.23	6.29 (inactive)	1.32 (inactive)	-0.0906 (inactive)	0.728 (inactive)	0.154	0.412 (inactive)	0.0963 (inactive)	1.66	1.54	0.0263	0.664	0.393	-0.693	2.63	0.978 (inactive)	-0.0974	1.75	0.298 (inactive)
